Source: ChEMBL document CHEMBL1157539, “Thousands of chemical starting points for antimalarial lead identification” (Nature, 2010)
Whole data set: some 13,000 compounds, median “IFI” near 4, cut for the highest 2% near 17. What follows is part of a selection rich in the highest values, with near analogues and random picks from the rest.

assay: GSK_TCMDC: Inhibition Frequency Index (IFI). The number of non-kinase HTS assays where a compound showed > 50 % inhibition, expressed as a percentage of the number of such assays in which the compound was tested; assay type: functional

Structure (SMILES) | IFI
COc1ccc(CNC(=O)Nc2cc3cc(-c4ccc(CN5CCCC5)cc4)ccc3n3c(C)nnc23)cc1 | 13.5%
CN1CCCC(CN2CCN(Cc3cccc(-c4ccc(-c5nc6ccccc6[nH]5)s4)c3)CC2)C1 (stereo not given) | 5.63%
CN(C)c1ccc(CN2CCC(NC(=O)c3ccc(-c4cccc(F)c4)s3)CC2)cc1 | 10.5%
CC(C)COc1ccc(Cl)cc1Cc1ccc(-c2nc3ccc(Br)cc3[nH]2)o1 | 19.8%
COc1ccc(-c2nc3cccnc3n2CC(=O)Nc2c(C)cc(C)cc2C)c(OC)c1 | 5.56%
O=C(Nc1ccc(F)c(C(F)(F)F)c1)NC1CCN(CCCCCNC(=O)C2CC2c2ccc(Cl)c(Cl)c2)CC1 (stereo not given) | 18.5%
CSc1ccc(CN2CCC(NC(=O)c3ccc(-c4cccc(C(F)(F)F)c4)s3)CC2)cc1 | 15.2%
O=C(/C=C/c1ccc(Cl)c(Cl)c1)NC1CCC(CN2CCC(c3nc4cccnc4[nH]3)CC2)CC1 (stereo not given) | 4.96%
Cc1cccc(CNc2nc(C)cc(N[C@@H](CC(C)C)C(=O)NCc3cccc(F)c3)n2)c1 | 9.52%
Cc1ccc(Nc2nc(C)cc(NC3CCCC3)n2)cc1 | 21.3%
COc1ccccc1CNc1ccnc(N2CC(Oc3ccc(F)cc3)C2)n1 | 4%
O=c1[nH]ccc2nc(N[C@@H]3CCCNC3)nc(Nc3ccc(S(=O)(=O)N4CCOCC4)cc3)c12 | 0%
CCCCNCc1ccc(-c2nc(CN(CCCn3ccnc3)C(=O)C3COc4ccccc4O3)cs2)cc1 (stereo not given) | 4.93%
O=C(Nc1cccc(C(F)(F)F)c1)c1ccc(S(=O)(=O)NCC2CCCN(CC3CCCCC3)C2)cc1 (stereo not given) | 5.1%
COc1ccc2[nH]ccc(=NN=Cc3ccc(Cl)cc3)c2c1 | 0.74%
CNC(=O)C(C)N(c1ccc(Cl)cc1)c1nc(C(C)(C)C)cs1 (stereo not given) | 4.76%
CCCn1c(O)nnc1SCC(=O)Nc1cc(C(F)(F)F)ccc1Cl | 1.57%
COc1ccc(CNC(=O)c2cnc3c(O)cccc3c2Nc2cccc(NC(=O)c3ccc(F)cc3)c2)cc1 | 6.98%
Cc1cccc2nc(-c3cccc(-c4cccc(CNCc5ccc(S(C)(=O)=O)cc5)c4)c3)[nH]c12 | 8.65%
COc1ccc(Nc2c3ccc(Cl)cc3nc3ccc(OC)cc23)cc1 | 5.11%
Cc1[nH]c(C)c(-c2ccc(OCc3cc(C(F)(F)F)cc(C(F)(F)F)c3)nc2)c(=O)c1Br | 5.36%
Nc1nccc2ccc(-c3ccnc(NCc4cccnc4)n3)cc12 | 5.56%
CCCNS(=O)(=O)c1ccc(NC(=O)C(C)Oc2ccc([N+](=O)[O-])cc2)cc1 (stereo not given) | 17.5%
Cc1ccccc1C1CCN(C2CCC(NC(=O)/C=C/c3ccc4c(c3)OC(F)(F)O4)CC2)CC1 (stereo not given) | 17.2%

Structure (SMILES) | IFI
Cc1cc(N[C@@H](Cc2ccccc2)C(=O)NCc2cccs2)nc(NCC2CCCCC2)n1 | 16.3%
CCN(CC)CCn1c(=N)n(CC(O)c2ccc(Cl)c(Cl)c2)c2ccccc21 (stereo not given) | 6.52%
O=C(NC1CCN(Cc2ccc(F)cc2)CC1)c1ccc(-c2cccc(C(F)(F)F)c2)s1 | 24.6%
O=C(Nc1ccccc1Cc1ccccc1)c1ccccc1C(F)(F)F | 0.78%
CC(C)(C)c1ccc(CN2CCC(CNC(=O)c3cc(-c4cccc(Cl)c4)cs3)C2)cc1 (stereo not given) | 12.2%
CC(C)(C)NS(=O)(=O)c1cc(C(=O)N2CCC(CCN3CCC(C(=O)c4ccc(F)cc4)CC3)(c3cccc(F)c3)CC2)c(Cl)cc1F | 3.55%
O=C(NCCc1ccccc1)[C@H](Cc1ccccc1)Nc1ccnc(NCC2CCCCC2)n1 | 20.4%
COc1ccc(NS(=O)(=O)c2cccc(C(=O)Nc3ccc(C(F)(F)F)cc3)c2)cc1N1CCN(CC(C)C)CC1 | 2.84%
CC(CN1CCN(C)CC1)C(=O)Nc1ccc(-c2cccc(-c3nc4ccccc4[nH]3)c2)cc1 (stereo not given) | 4.59%
O=C(c1cc(C(=O)NC2CCCCC2)c(=O)n(C2CCCCC2)c1)c1cc(F)ccc1O | 19.4%
COc1ccc2c(c1CCNCCCCNCCc1c(OC)ccc3c1CCCC3)CCCC2 | 18.3%
CC(=NNC(S)=Nc1ccccc1Cl)c1ccccn1 | 6.57%
Cc1ccccc1CCNC(=O)c1ccc(N2CCN(c3ccncc3)CC2)nc1 | 2.08%
Clc1ccc(CNc2ccnc(NCc3cccnc3N3CCCC3)n2)c(Cl)c1 | 16.7%
CCC(COCc1ccc(Cl)cc1)N(C)CCN(C)C(CC)COCc1ccc(Cl)cc1 (stereo not given) | 19.6%
[O-][s+]1nc(NCCCN(Cc2cccs2)c2ccccn2)c(NCc2ccccc2)n1 (stereo not given) | 4.83%
N=C(N)NC(=O)Nc1ccc(Cl)c(Cl)c1 | 1.52%
Cc1cc(NCCc2ccccc2)nc(NC(=N)Nc2cccc([N+](=O)[O-])c2)n1 | 6.21%
CCCCCCOc1ccc(/C(N)=N\Cc2ccccc2)c2c1CCCC2 | 13.3%
CCC(CC)CN1C(=O)C(c2ccccc2)(c2ccccc2)N=C1N | 3.7%
Cc1cc(N[C@@H](Cc2ccccc2)C(=O)NCc2cccc(F)c2)nc(NCc2ccccc2C)n1 | 4.88%
CC1(C)NC(N)=NC(=N)N1OCc1cccs1 | 1.43%
O=C1CCCN1CCCNCc1ccc(-c2ccc(-c3nc4cc(C(F)(F)F)ccc4[nH]3)s2)cc1 | 6.67%
CCn1c(-c2nonc2N)nc2c(-c3cccc(NC(=O)NC45CC6CC(CC(C6)C4)C5)c3)ncc(OCCCN)c21 | 16.7%

Structure (SMILES) | IFI
CCNC(C)(C)CN(Cc1ccc(-c2ccc(C(F)(F)F)cc2)cc1)C(=O)Cn1c(CCc2cccc(F)c2F)nc(=O)c2ccccc21 | 6.94%
OCC1CCN(Cc2ccc(-c3ccc(-c4nc5cc(F)ccc5[nH]4)cc3)cc2)CC1 | 2.94%
CCCOc1c(CCNCCCCNCCc2ccc3ccccc3c2OCCC)ccc2ccccc12 | 14.7%
Cc1[nH]c(C)c(-c2ccc(OCc3ccc(F)cc3)nc2)c(=O)c1Br | 3.57%
O=C(/C=C/c1ccccc1Cl)Nc1ccc(Br)c(OCCN2CCCCC2)c1 | 5.52%
COc1ccc(CCCN2C(=O)C(c3ccccc3)(c3ccccc3)N=C2N)cc1 | 8.65%
CN(C)Cc1ccc(-c2cc3c(-c4ccc(CN(C)C)cc4)ccnc3[nH]2)cc1 | 0%
COC(=O)C(=C(C)C)N1C(=O)[C@@H](NC(=O)OCc2ccccc2)[C@H]1SS[C@@H]1[C@H](NC(=O)OCc2ccccc2)C(=O)N1C(C(=O)OC)=C(C)C | 4.41%
Cc1ccc(CNC(=O)[C@H](Cc2ccccc2)Nc2cc(C)nc(NCc3ccccc3C)n2)cc1 | 4.88%
CCCNCc1ccc(-c2ccc(CN(CCOC)C(=O)c3cnc(C)cn3)cc2)nc1 | 0%
O=C(NC1CCN(Cc2ccc3c(c2)OCCO3)CC1)c1ccc(-c2cccc(C(F)(F)F)c2)s1 | 22%
O=c1c2ccc(F)cc2sn1-c1ccc(Cl)cc1 | 23.9%
O=C(NCC1CCC(CNCCc2ccccc2)CC1)Nc1ccc(Cl)c(Cl)c1 (stereo not given) | 0.72%
O=C(/C=C/c1ccc(Cl)c(Cl)c1)NCCCCCCN1CCN(C(=O)Nc2ccc(C(F)(F)F)cc2)CC1 | 7.03%
CC1(C)CCC(C)(C)c2c1ccc(C1CCN(CCCCNC(=O)c3ccc(-c4ccc(Cl)cc4)cc3)CC1)c2O | 13.7%
CCCCCCN1CCCN(Cc2ccc(C(=O)Nc3ccc(CC)cc3)cc2)CC1 | 13.5%
CCN1CCC(N(Cc2ccc(-c3ccc(C(F)(F)F)cc3)cc2)C(=O)Cn2c(SCc3ccc(F)cc3)nc(=O)c3c2CCC3)CC1 | 12.5%
O=C(N[C@@H](Cc1ccccc1)[C@H](O)CNCCC(F)(F)F)c1cccc(OCC2CC2)c1 | 6.1%
NCC1CCCN1Cc1cccc(-c2ccc(-c3nc4ccccc4[nH]3)s2)c1 (stereo not given) | 0.97%
C/C=C/COc1ccc2ccccc2c1CNCCCCCCCCNCc1c(OC/C=C/C)ccc2ccccc12 | 16.6%
Cc1cccc(NC(=O)NCc2ccccc2)n1 | 0.78%
Cc1cc(F)ccc1N(c1nc(-c2cc(Cl)ccc2Cl)cs1)C1CCNC1 (stereo not given) | 21.4%
O=C(Nc1ccc(C(F)(F)F)cc1)c1cc(Cl)cc2nc(C(F)(F)F)[nH]c12 | 23.4%
CCCCCCOc1ccc2ccccc2c1CNCCCCCCNCc1c(OCCCCCC)ccc2ccccc12 | 22.8%

Structure (SMILES) | IFI
COc1ccccc1-c1cccc(-c2cccc(NC(=O)c3ccc([N+](=O)[O-])o3)c2)n1 | 11.9%
N=C(NCCc1c[nH]c2ccccc12)NCc1ccccc1Cl | 4.32%
COc1cc2nc(SCCCC#N)n(C3CCCCCC3)c(=N)c2cc1OC | 3.6%
O=C(NCC1Cc2cc(Oc3ccccc3)ccc2O1)c1ccc([N+](=O)[O-])o1 (stereo not given) | 17.9%
Cc1ccc(CNC(=O)[C@H](Cc2ccccc2)Nc2cc(C)nc(NCC3CCCCC3)n2)cc1 | 24.3%
CN1CCC(NCc2ccc(-c3cccc(-c4nc5ccccc5[nH]4)c3)cc2)CC1 | 4.76%
CC(C)C[C@H](NC(=O)c1cc2ccccc2s1)C(=O)N[C@H]1CCN(Cc2ccc(OC3CCN(C)C3)c(Cl)c2)C1 (stereo not given in full) | 6.67%
COc1cc(C(=O)N2CCOC(CCN3CCC[C@H]3C(=O)Nc3ccccc3)(c3ccc(Cl)c(Cl)c3)C2)cc(OC)c1OC (stereo not given in full) | 4.83%
CC(C)c1ccc(CN2CCC(CNC(=O)c3cc(-c4cccc(F)c4)cs3)C2)cc1 (stereo not given) | 14.3%
COc1ccc2nc3cc(Cl)ccc3c(Nc3ccc(O)c(CNC(C)C)c3)c2c1 | 7.64%
CCCC(C(=O)OCCNC)(c1ccccc1)c1ccccc1 | 3.6%
O=C1c2cc(I)ccc2SC1c1ccccc1 (stereo not given) | 1.43%
CCOC(=O)c1ccc(NC(=O)Nc2ccc(-c3cccc(-c4nc5cccc(C)c5[nH]4)c3)cc2)cc1 | 7%
C[C@H]1CN(Cc2cccc(-c3cc(CNC(=O)c4cccc(C(=O)c5ccc(Cl)c(Cl)c5)c4)ccc3F)c2)CCN1 | 18.6%
COc1cc(NC(=O)Nc2ccc(Br)cc2C(=O)Nc2ccc(Br)cc2)cc(OC)c1OC | 1.55%
CC(=O)Nc1nc(C(=O)Nc2ccc(-c3cccc(-c4nc5cc(C(F)(F)F)ccc5[nH]4)c3)cc2)cs1 | 6.03%
Cc1ccc(C)c(NC(=O)Nc2ccc(C)c(-c3ccc(C(=O)Nc4ccncc4)cc3)c2)c1 | 14.1%
CN(C)/C(=N/C(=N)Nc1ccc(Cl)cc1)NCCCCCCN/C(=N\C(=N)Nc1ccc(Cl)cc1)N(C)C | 8.89%
O=C(O)c1cccnc1Sc1ccc(Cl)cc1 | 0%
CC(C)Cc1cn(-c2nc(-c3nc4ccccc4[nH]3)cs2)c2ccncc12 | 4.94%
Nc1nc(N)c2c(ccc3c2ccn3Cc2ccc(Cl)cc2)n1 | 13.2%
Cc1cccc2nc(-c3ccc(-c4ccc(CN5CCCC(N)C5)cc4)cc3)[nH]c12 (stereo not given) | 4.23%
O=C(Nc1cc(C(F)(F)F)cc(C(F)(F)F)c1)c1cc(C(F)(F)F)cc(C(F)(F)F)c1 | 3.65%
